An excerpt weighted towards active compounds, which were near 7.9% of everything screened.
HT1080 IDH1KD tx: kills HT-1080 cells with IDH1 knockdown; HT-1080 IDH1 knockdown viability, ATP luminescence, 48 h; Potency, µM (highest dose often 46.1 µM), actives largely listed as cytotoxic; 360,000 tested, 2% active
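Luminescent ATP read-out (CellTiter-Glo, 10 min at room temperature) after 48 h compound exposure at 37 °C gave viability of IDH1-knockdown HT-1080 cells. Activity was normalised to DMSO and cell-free wells, then fitted as concentration-response curves.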
MCF10A rereplic: DNA re-replication induction in MCF 10a cells | AID 624296 | 350,000 tested, 2.9% active | Potency, µM (highest dose often 46.1 µM), actives largely listed as activators | MCF 10A DNA re-replication, Hoechst nuclear intensity, 48 h; note: nearly all actives have a fitted effect of over 50% in size
KB-3-1 tox: KB-3-1 parental cell cytotoxicity. KB-3-1 viability, CellTiter-Glo ATP luminescence, 72 h. Potency, µM (titrated, usually from 46.1 µM), usual class: cytotoxic. 400,000 tested, 1.4% active. AID 1347075; note: nearly all actives have a fitted effect of over 60% in size
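Here the drug-naive KB-3-1 line serves as comparator for MDR sub-line selectivity; cells received compound titrations, 72 h at 37 °C, then CellTiter-Glo readout.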
HT1080-NT tox: kills 2HG-producing HT-1080-NT fibrosarcoma cells | HT-1080-NT fibrosarcoma viability, CellTiter-Glo ATP luminescence, 48 h | Potency, µM (series often up to 46.1 µM), hits mostly cytotoxic | 360,000 tested, 1.6% active | AID 686970;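 note: NT is the 2HG producing partner of a matched IDH1 knockdown line; nearly all actives have a fitted effect of over 55% in size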
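750 cells/well, RPMI + 5% FBS; 2 h settle, compound pin-transfer, 48 h at 37 degrees C. CellTiter-Glo 10 min RT, luminescence. Normalized to DMSO and media-only wells.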
SW480 rerep: induces DNA re-replication in SW480 colon adenocarcinoma cells; 340,000 tested, 1.8% active; Potency, µM (series often up to 46.1 µM), most hits filed as activators; SW480 DNA re-replication, Hoechst DNA content imaging, 48 h; AID 624297; note: nearly all actives have a fitted effect of over 55% in size
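Cells (250 per well) received 23 nL compound or DMSO by pin tool and were kept 48 hr at 37 C, 5% CO2. Nuclei were then stained with Hoechst for 40 min and scanned for DNA content.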
KB-V1 MDR tox: kills drug-selected multidrug resistant KB-V1 cells. KB-V1 MDR cells viability, CellTiter-Glo, 72 h. Potency, µM (doses to about 46.1 µM), hits mostly cytotoxic. 400,000 tested, 3.4% active. AID 1347076; note: nearly all actives have a fitted effect of over 60% in size
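Readout: CellTiter-Glo luminescence, 10 min after addition. Cells: KB-V1 MDR subline, 72 h at 37 degrees C with compound. Analysis: corrected, normalized data fitted to concentration-effect curves.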
A number is an active result; - = inactive; ? = inconclusive; . = no result given; ! = not active in a repeat; [ ] = remark or other dose. Calls come from the whole dose curve; as a rule, active = well fitted curve in the direction sought with a large enough effect; inconclusive = small, poorly fitted or top-dose-only effect, or another doubt; inactive = no such curve, though single readings can be large; an effect the other way counts as inactive or inconclusive.

SMILES | HT1080 IDH1KD tx | MCF10A rereplic | KB-3-1 tox | HT1080-NT tox | SW480 rerep | KB-V1 MDR tox
Cc1cc(Cl)c(S(=O)(=O)Nc2ccc(S(=O)(=O)N3CCOCC3)cc2)cc1OCC(N)=O | - | - | - | - | - | -
CC(NNC(=S)N1CCCCCC1)c1ccc2ccccc2n1 (stereo not given) | ? | . | ? | 23µM | . | -
CC(C)C[C@H](N)c1cn([C@@H](CCCCN)C(=O)N2CCNCC2)nn1 | 1.2µM | - | ? | 1.6µM | ? | ?
COc1ccc(NC(=O)c2oc3ccccc3c2NC(=O)Cc2cccs2)cc1 | . | . | - | . | . | ?
O=[N+]([O-])c1cc(CN2CCCC2)ccc1Sc1ccc(Cl)cc1 | ? | 10µM | ? | - | - | ?
O=C(/C=C/c1ccc(O)cc1)c1ccc(O)cc1O | 23µM | 15µM | ? | 26µM | - | ?
Cc1ccnc(NS(=O)(=O)c2ccc(NC(=O)c3ccc(N4C(=O)CCC4=O)cc3)cc2)n1 | - | - | - | - | . | -
Cc1c(Cc2ccccc2)sc(/N=C/c2c(O)ccc3ccccc23)c1C(N)=O | ? | 12µM | - | ? | ? | ?
Cc1ccc2cc(CN(CCCN3CCOCC3)C(c3nnnn3Cc3ccco3)C(C)C)c(=O)[nH]c2c1C (stereo not given) | ? | ? | - | - | 21µM | -
CC(C)Cn1nc(C(=O)Nc2cccc(S(=O)(=O)N3CCCC3)c2)c2ccccc2c1=O | - | - | - | - | - | 4.6µM
CCOc1ccc(-n2c(=O)c3c(C)c(C)sc3n(Cc3ccccc3C)c2=O)cc1 | . | . | - | . | . | -
COc1ccc(C(CC(=O)Nc2ccc(Cl)cc2F)NC(=O)C(F)(F)F)cc1 (stereo not given) | ? | - | - | ? | - | 8.2µM
O=C(COc1ncnc2c1cnn2-c1ccccc1)Nc1ccc(S(=O)(=O)N2CCCCC2)cc1 | - | - | - | - | - | 21µM
O=c1[nH]c(-c2ccc(O)cc2)nc2scc(-c3cccs3)c12 | - | 7.3µM | - | - | - | -
CCCCCC(=O)N1C[C@H](O)[C@@H](n2cc(-c3ccc(F)cc3)nn2)C[C@@H]1c1ccc(Cl)cc1 | ? | . | ? | ? | . | -
COC(=O)C1=CN(c2ccccc2OC)C(N)=C(C#N)C1c1cccc([N+](=O)[O-])c1 (stereo not given) | 1.84µM | . | 4.61µM | 2.31µM | . | 4.11µM
Cc1ccc(C)c(Cn2c(=O)n(CCCC(=O)NCCc3ccc(Cl)cc3)c(=O)c3ccccc32)c1 | . | . | - | . | . | -
CC(C)(C)c1ccc(C(=O)N2CCN(c3ccc(N4CCOCC4)nn3)CC2)cc1 | - | - | - | - | - | ?
Cc1ccc(CNC(=O)C(C)n2c(=O)cc(-c3ccccc3)c3c(C)nn(C)c32)cc1 (stereo not given) | . | . | - | . | . | -
Cn1nnc2c(N3CCN(Cc4ccccc4)CC3)ncnc21 | - | . | . | - | . | .
CSc1cccc(NC(=O)CCCOc2ccc(Cl)cc2Cl)c1 | - | - | - | - | - | -
CCN=C1S/C(=C\c2ccc(N3CCOCC3)cc2C)C(=O)N1CC | - | ? | 6.5µM | - | ? | ?
CN(C)c1ccc(/C=C/c2ccc3ccccc3[n+]2[O-])cc1 | . | . | - | . | . | ?
COc1cccc(/C=N/NC(=O)Cn2nc(C)c([N+](=O)[O-])c2C)c1O | 18µM | - | ? | ? | ? | ?
CCOC(=O)N1CCN(c2c(NCc3ccc(F)cc3)c(=O)c2=O)CC1 | 5.2µM | ? | 5.2µM | 5.2µM | 3.3µM | -
SMILES | HT1080 IDH1KD tx | MCF10A rereplic | KB-3-1 tox | HT1080-NT tox | SW480 rerep | KB-V1 MDR tox
Cc1cccc(NC(=O)Cn2c(=O)n(CC3CCC(C(=O)NCCc4ccccc4)CC3)c(=O)c3ccccc32)c1C (stereo not given) | . | . | - | . | . | -
O=C(NCCN1CCC(n2c(=O)[nH]c3ccccc32)CC1)c1ccc(F)c(C(F)(F)F)c1 | ? | . | - | ? | . | -
COc1ccc(-c2cc(C(=O)N3CCN(c4ccccc4)CC3)no2)cc1 | ? | ? | ? | - | - | 20.6µM!
CCc1nnc(NC(=O)c2ccc(S(=O)(=O)N3CCCC(C)C3)cc2)o1 (stereo not given) | ? | - | ? | ? | ? | ?
CCCCOc1ccc(Br)cc1/C(C)=N/NC1=NCCN1 | 6.5µM | 10µM | 4.1µM | 8.2µM | ? | 5.8µM
COCc1nc2ccccc2n1Cc1cccc(C)c1 | - | - | - | - | - | 16µM!
O=c1c2ccccc2nc(-c2ccoc2)n1CCc1ccccc1 | -[9.24 µM] | ? | ? | - | - | 11.6µM
Cc1ccc2nc3c(c(Nc4ccc(C)c(C)c4)c2c1)CCC3 | . | . | - | . | . | 18µM
COc1cc(-c2ccc3ncnc(NCc4cccs4)c3c2)cc(OC)c1OC | . | . | - | . | . | -
CCOC(=O)c1ccccc1NC(=O)c1sc2nc3n(c(=O)c2c1C)CCCCC3 | . | . | - | . | . | -
CC1Cc2ccccc2N1C(=O)CSc1nnc(-c2ccc(S(=O)(=O)N3CCCC3)cc2)o1 (stereo not given) | - | - | - | - | - | 2.06µM

Screens (PubChem BioAssay)
